Screening data as filed in PubChem.
KB-3-1 tox = qHTS assay for MDR1-selective chemotherapeutics: Primary screen using the parental adenocarcinoma cell KB-3-1; KB-3-1 viability, CellTiter-Glo ATP luminescence, 72 h; Potency, µM (top dose mostly 46.1 µM), hits mostly cytotoxic; 400,000 tested, 1.4% active; AID 1347075, 2019; note: % is set by controls: 0 for no effect and ±100 for the full control effect; nearly all actives have a fitted effect of over 60% in size
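KB-3-1 cells, DMEM (no phenol red) + 10% FBS; compound by pin transfer, 72 h, 37 °C. Readout: CellTiter-Glo luminescence after 10 min. Data normalized, curve-fitted.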
ATXN2 expr inh = Primary qHTS for Inhibitors of ATXN expression. Potency, µM (titrated, usually from 57 µM), inactives show at the top dose activity change, negative = inhibition, most hits filed as inhibitors. AID 1745845, 2022. 360,000 tested, 0.72% active. HEK-293 ATXN2-luciferase reporter, luminescence, 24 h; note: % is set by controls: 0 for no effect and ±100 for the full control effect; nearly all actives have a fitted effect of over 55% in size
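ATXN2-luciferase reporter cells (luciferase flanked by upstream and downstream ATXN2 gene portions) were treated 24 h at 37 °C with compounds at up to 57 uM. SteadyGlo luminescence gave expression; GF-AFC fluorescence gave viability.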
HT1080-NT tox = qHTS for induction of synthetic lethality in tumor cells producing 2HG: qHTS for the HT-1080-NT fibrosarcoma cell line | 360,000 tested, 1.6% active | Potency, µM (doses to about 46.1 µM), for the others: at the top dose activity, negative = less viability, most hits filed as cytotoxic | AID 686970, 2013 | HT-1080-NT fibrosarcoma viability, CellTiter-Glo ATP luminescence, 48 h;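 note: NT is the 2HG producing partner of a matched IDH1 knockdown line; 0% = DMSO-treated cells and -100% = media-only wells without cells; nearly all actives have a fitted effect of over 55% in size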
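A 48-hour cytotoxicity screen used HT-1080-NT cells plated 2 hours before compound delivery. ATP-based CellTiter-Glo luminescence measured viability, normalized to DMSO and no-cell controls.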
S2 tox = Viability Counterscreen for Primary qHTS for Inhibitors of ATXN expression; S2 cells (HEK-293 line with an ATXN2-luciferase reporter) viability, CellTiter-Fluor protease fluorescence, 24 h; Potency, µM (top dose mostly 56.7 µM), hits mostly cytotoxic; 400,000 tested, 0.49% active; AID 651635, 2014; note: nearly all actives have a fitted effect of over 40% in size
KB-V1 MDR tox = qHTS assay for MDR1-selective chemotherapeutics: Primary screen using the drug-selected MDR subline cells KB-V1; KB-V1 MDR cells viability, CellTiter-Glo, 72 h; Potency, µM (top dose mostly 46.1 µM), hits mostly cytotoxic; 400,000 tested, 3.4% active; AID 1347076, 2019; note: % is set by controls: 0 for no effect and ±100 for the full control effect; nearly all actives have a fitted effect of over 60% in size
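Luminescent ATP read-out (CellTiter-Glo, 10 min) measures survival of drug-selected KB-V1 MDR cells after 72 h, 37 degrees C compound exposure. Medium: phenol-red-free DMEM, 10% FBS. Values from fitted concentration-response curves.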
HT1080 IDH1KD tx = qHTS for induction of synthetic lethality in tumor cells producing 2HG: qHTS for the HT-1080-IDH1KD cell line | HT-1080 IDH1 knockdown viability, ATP luminescence, 48 h | Potency, µM (titrated, usually from 46.1 µM), inactives show top-dose activity, negative = toxicity, most hits filed as cytotoxic | 360,000 tested, 2% active;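 note: 0% = DMSO wells and -100% = cell-free medium wells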
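After a 2 h attachment period, IDH1KD HT-1080 cells took pin-transferred compound for 48 h at 37 °C; ATP-based luminescence after 10 min room-temperature reagent incubation reported viability.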
* marks the source's active call; other numbers are inactive results; i = inactive; ? = inconclusive; . = no result given; [ ] = remark or other dose. Hits are enriched below; roughly 6.2% of the tested compounds scored in any of these assays. Calls come from the whole dose curve; as a rule, active = well fitted curve in the direction sought with a large enough effect; inconclusive = small, poorly fitted or top-dose-only effect, or another doubt; inactive = no such curve, though single readings can be large; an effect the other way counts as inactive or inconclusive. Potency is the fitted concentration of half-maximal effect.

SMILES | KB-3-1 tox | ATXN2 expr inh | HT1080-NT tox | S2 tox | KB-V1 MDR tox | HT1080 IDH1KD tx
COC(=O)N/N=C/c1cn(Cc2ccc(Cl)cc2Cl)c2ccccc12 | ? | -33% | -18% | ? | 16µM* | -24%
O=c1c2ccccc2ncn1Cc1nc2ccccc2s1 | i | 16% | 6% | i | i | 1%
O=C1C=CC2C(c3ccc4c(c3)OCO4)CC1N2Cc1ccccc1 (centres undefined) | 9.2µM* | -13% | -19% | i | ? | -20%
CC(NC(=O)CCl)c1ccc(Cl)c(Cl)c1 (centres undefined) | ? | ? | ? | ? | i | 16µM*
Cc1ccccc1-n1c(SCC(=O)c2c(N)n(C)c(=O)n(C)c2=O)nc2sc3c(c2c1=O)CCCC3 | ? | -20% | -3% | i | 23µM* | -22%
COc1ccc(OCCN(C)C(=O)c2cccc(S(=O)(=O)N(C)c3ccccc3)c2)cc1 | . | -17% | 0% | i | . | -11%
CCC(c1nnnn1-c1ccc2c(c1)OCCO2)N1CCN(c2ccccc2OC)CC1 (centres undefined) | ? | -17% | -6% | i | 7.3µM* | ?
COc1ccc(-c2nc3scc(CCNC(=O)c4cccc(Br)c4)n3n2)cc1 | i | ? | . | 18µM* | i | .
O=C1NC2CCCCC2C(=O)N1OS(=O)(=O)c1ccccc1 (centres undefined) | ? | ? | -2% | 16µM* | i | ?
CN(C)CCCn1c(SCC(=O)N2c3ccccc3Sc3ccccc32)nc2ccccc2c1=O | ? | 28µM* | 18µM* | 25µM* | ? | ?
Cc1ccccc1NC(=O)c1ccc(CN(c2ccccc2)S(=O)(=O)c2ccccc2)cc1 | i | -16% | -9% | i | 10µM* | -17%
COc1ccc(/C=C/c2nc3ccccc3n2Cc2ccccc2OC)cc1 | ? | -21% | 16µM* | i | ? | 16µM*
CCCCn1c(=N)n(CC(O)COc2ccc(C)cc2)c2ccccc21 (centres undefined) | 18µM* | . | ? | . | ? | 11µM*
COc1ccc(-c2cc(C(=O)Nc3c(C)nn(Cc4ccccc4)c3C)no2)cc1 | i | ? | -27%[9.24 µM] | i | i | 16µM*
Cc1nn(C)c2c1c(-c1ccccc1)cc(=O)n2Cc1ccccc1Cl | i | 9% | . | i | i | .
COc1ccc(Cn2c(CO)cnc2SCc2cccc(C)c2)cc1 | i | 44% | . | i | i | .
O=C(c1ccc2c(c1)CCN2S(=O)(=O)c1ccc(Cl)cc1)N1CCN(c2ccc(F)cc2)CC1 | i | -21% | . | ? | ? | .
COc1ccc(CN(C)C(=O)CNC(=O)c2sc3ccccc3c2Cl)c(OC)c1OC | ? | -6% | 4% | ? | 5.8µM* | 4%
Cc1cc(C)cc(NC(=S)N=Nc2c(O)n(C)c3ccc(S(=O)(=O)N4CCOCC4)cc23)c1 | i | 0% | -13% | ? | i | -16%
C=CCc1c(C)nc(-c2ccccc2)nc1Nc1ccc(O)cc1 | 21µM* | ? | ? | ? | 13µM* | ?
CC(C)C[C@@H](N)[C@H](O)C(=O)N[C@H](C(=O)N[C@H](C(=O)N[C@@H](CC(=O)O)C(=O)O)C(C)C)C(C)C | . | -11% | . | . | . | .
COC(=O)c1c(C)oc2ccc(N(C(=O)c3ccncc3)S(=O)(=O)c3ccc(C)cc3C)cc12 | ? | ? | 23µM* | i | ? | ?
CCC(=O)Nc1ccc(CC)cc1-c1nc2ccccc2n(Cc2ccccc2)c1=O | i | . | . | . | i | .
CN(C)c1ccc(NC(=O)Cn2nnc3sc4c(c3c2=O)CCC(C(C)(C)C)C4)cc1 (centres undefined) | i | 24% | . | i | i | .
Cc1cc(C(=O)Nc2nc3c(s2)CCCC3)no1 | i | -35% | 0% | i | 16µM* | 11%
SMILES | KB-3-1 tox | ATXN2 expr inh | HT1080-NT tox | S2 tox | KB-V1 MDR tox | HT1080 IDH1KD tx
Cn1c(/C(C#N)=C(\O)c2cccc(F)c2)nc2ccccc21 | i | 5% | ? | i | i | ?
COc1ccccc1NC(=O)CCc1nc(-c2cccs2)no1 | i | 5% | 7% | ? | i | 18%
CN(CCO)C(=O)c1cn(C2CCCN(Cc3ccc(C(F)(F)F)cc3)C2)nn1 (centres undefined) | . | . | . | i | . | .
CCOc1ccc(C(=O)NNC(=O)CN2C(=O)C3CC=CCC3C2=O)cc1OC (centres undefined) | i | -17% | 18% | i | i | 9%
CSc1cccc(NC(=O)/C=C/c2cccc(Cl)c2)c1 | ? | 24% | -16% | ? | 18µM* | -15%
O=C(Nc1ccc(F)cc1F)c1ccc(CN2CC(=O)N3CCCCC3C2=O)cc1 (centres undefined) | i | -10% | . | i | i | .
CCOC(=O)C1CCN(C(c2cc3ccc(C)c(C)c3[nH]c2=O)c2nnnn2C2CCCCC2)CC1 (centres undefined) | i | 7% | -6% | ? | 16µM* | ?
O=c1cc(N2CCN(c3ccccc3Cl)CC2)[nH]c(=O)n1Cc1ccc(F)cc1 | 4.6µM* | -24% | ? | i | 21µM* | 2.6µM*
CCn1nnc2c(N3CCCC3)ncnc21 | . | . | 5% | . | . | 16%
Cc1ccc(NC(=O)CCC(=O)NNC(=O)CCc2ccccc2)c(C)c1 | i | -10% | 2% | i | i | 10%
COC(=O)N/N=C/c1cn(CCCOc2ccccc2)c2ccccc12 | ? | -36% | -21% | i | 23µM* | ?
CCN(CC(=O)Nc1ccccc1C(F)(F)F)C(=O)c1cc2c(s1)CCCCC2 | i | 2% | -16% | i | i | -17%
CC(=O)Nc1ccc(S(=O)(=O)N(C)S(=O)(=O)c2ccc(F)cc2)cc1 | i | 4% | 6% | i | 16µM* | ?
Nc1ccc2oc(-c3ccccc3Cl)cc(=O)c2c1O | 7.3µM* | 81% | 5% | i | ? | 5%
Cc1ccc(Cl)cc1N1CCN(C(=O)c2cc(S(=O)(=O)N3CCCCCC3)cn2C)CC1 | i | -30% | . | ? | i | .
